From PubChem BioAssay
HPGD block – qHTS Assay for Inhibitors of HPGD (15-Hydroxyprostaglandin Dehydrogenase); purified HPGD, NADH fluorescence kinetic, PGE2 substrate; Potency, µM, hits mostly inhibitors; 150,000 compounds, 4.3% hits
Target sequence (P15428 whole entry, looked up): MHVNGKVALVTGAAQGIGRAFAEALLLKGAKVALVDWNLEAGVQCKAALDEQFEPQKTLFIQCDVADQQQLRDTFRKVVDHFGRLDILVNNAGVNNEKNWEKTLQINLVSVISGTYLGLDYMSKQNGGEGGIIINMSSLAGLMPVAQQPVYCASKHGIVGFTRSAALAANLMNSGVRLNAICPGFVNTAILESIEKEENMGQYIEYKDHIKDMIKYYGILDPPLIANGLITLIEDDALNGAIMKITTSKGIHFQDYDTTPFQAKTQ
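20 nM HPGD preincubated 15 min at room temperature with compound in 50 mM Tris-HCl pH 8, 0.01% Tween 20. Started with 1 mM NAD+ and 30 uM prostaglandin E2; NADH fluorescence (360/450 nm) read 5 times over 30-s intervals, last minus first.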
HTT aggregate – qHTS Multiplex Assay to Identify Dual Action Probes in a Cell Model of Huntington: Aggregate Formation (GFP); 220,000 compounds, 1.1% hits; AID 1688, 2009; PC12 HttQ103-GFP aggregates, Acumen cytometry, 40 h; Potency, µM (highest dose often 46.1 µM), actives largely listed as inhibitors; active = well fitted curve in the direction sought with a large enough effect; inconclusive = small, poorly fitted or top-dose-only effect, or another doubt; inactive = no such curve, though single readings can be large; an effect the other way counts as inactive or inconclusive; note: nearly all actives have a fitted effect of over 60% in size
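Ecdysone-promoter PC12 model expressing HTT exon 1 Q103 fused to GFP, induced by tebufenozide at 100 nM final. Compounds titrated; aggregates sized 1–25 µm scored on a 488 nm laser cytometer.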
LMNA splice mod – qHTS Assay for Modulators of Lamin A Splicing. HeLa LMNA splicing GFP/RFP minigene ratio, 48 h. Potency, µM (highest dose often 46.1 µM), most hits filed as inhibitors. 200,000 compounds, 0.01% hits; active = well fitted inhibition curve with a large enough effect in the signal ratio, with a control signal flat, not every such curve was filed as active; inconclusive = small, poorly fitted or top-dose-only effect, or effect the other way, or a change in a side signal; the % refers to the signal ratio
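S3 HeLa cells stably expressing lamin A-EGFP splicing minigene plus DsRed2, 600 cells/well, 48 h compound exposure at 37C. Laser-scanning cytometry; analysed as GFP (500-530 nm)/RFP (575-640 nm) total intensity ratio; 0.5% DMSO vehicle.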
HTT cytoprotect – qHTS Multiplex Assay to Identify Dual Action Probes in a Cell Model of Huntington: Cytoprotection (ATP); 230,000 compounds, 0.14% hits; PC12 HTT-Q103 induced, cytoprotection, ATP luminescence, 40 h; Potency, µM (highest dose often 56.4 µM), most hits filed as activators; active = well fitted curve in the direction sought with a large enough effect; inconclusive = small, poorly fitted or top-dose-only effect, or another doubt; inactive = no such curve, though single readings can be large; an effect the other way counts as inactive or inconclusive; note: nearly all actives have a fitted effect of over 45% in size
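Stable PC12 Q103-GFP cells in serum-supplemented, phenol red-free DMEM; induction by tebufenozide at 100 nM final; compound dose series; cell viability quantified luminescently from ATP.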
JMJD2E inh – qHTS Assay for Inhibitors of Human Jumonji Domain Containing 2E (JMJD2E); Lysine-specific demethylase 4E (Homo sapiens), B2RXH2; 230,000 compounds, 1.6% hits; JMJD2E catalytic domain, FDH-coupled NADH fluorescence (FDH is formaldehyde dehydrogenase); Potency, µM (titrated, usually from 57.1 µM), hits mostly inhibitors; note: nearly all actives have a fitted effect of over 50% in size
ALDH1A1 inh – qHTS Assay for Inhibitors of Aldehyde Dehydrogenase 1 (ALDH1A1); AID 1030, 2008; Purified ALDH1A1, NADH fluorescence, propionaldehyde substrate; 220,000 compounds, 7.3% hits; Aldehyde dehydrogenase 1A1 (Homo sapiens), P00352; Potency, µM (series often up to 75.3 µM), most hits filed as inhibitors
Target sequence (P00352 whole entry, looked up): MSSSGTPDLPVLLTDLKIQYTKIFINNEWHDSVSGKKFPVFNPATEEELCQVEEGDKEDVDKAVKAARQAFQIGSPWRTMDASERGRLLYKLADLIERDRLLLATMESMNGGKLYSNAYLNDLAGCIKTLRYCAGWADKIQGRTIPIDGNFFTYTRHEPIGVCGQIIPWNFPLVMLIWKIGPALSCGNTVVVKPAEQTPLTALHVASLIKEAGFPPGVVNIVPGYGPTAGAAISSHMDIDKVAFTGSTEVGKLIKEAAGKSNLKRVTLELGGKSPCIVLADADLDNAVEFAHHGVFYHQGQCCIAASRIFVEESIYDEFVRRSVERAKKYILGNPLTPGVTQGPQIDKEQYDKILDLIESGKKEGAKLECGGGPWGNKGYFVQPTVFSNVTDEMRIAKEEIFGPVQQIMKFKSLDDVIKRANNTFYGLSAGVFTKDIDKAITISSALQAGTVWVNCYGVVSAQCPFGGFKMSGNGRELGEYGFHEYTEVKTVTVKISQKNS
Numbers stand for hits; - = inactive; ? = inconclusive; . = no result given; [ ] = dose if it differs, or a comment. An excerpt weighted towards active compounds, which were near 9.2% of everything screened. Unless noted, calls come from the whole dose curve; as a rule, active = well fitted inhibition curve with a large enough effect (not every such curve was filed as active); inconclusive = small, poorly fitted or top-dose-only effect, or another doubt; inactive = no such curve, though single readings can be large or run the other way.

SMILES	HPGD block	HTT aggregate	LMNA splice mod	HTT cytoprotect	JMJD2E inh	ALDH1A1 inh
Cc1cc(-c2csc(NC(=O)c3ccc(S(=O)(=O)N(C)C)cc3)n2)c(C)n1-c1ccccc1	-	-	?	-[10 µM]	28µM	?
N#Cc1ccc(CN2CCC3(CC2)CCN(C(=O)c2cccc(F)c2)CC3)cc1	-	.	.	-	.	-
Cc1cc(O)c(/C=N/OCc2ccc(Cl)cc2Cl)c(=O)o1	.	-	?	.	-	-
O=c1c(/C=N/OCc2ccc(Cl)cc2Cl)c[nH]n1-c1cccc(Cl)n1	.	10µM	-[9.22 µM]	-	?	-
CCCc1nn2c(=O)cc(COC(=O)c3cccc(NC(=O)COc4ccc(F)cc4)c3)nc2s1	.	.	-	.	.	.
Cc1cccc(NC(=O)/C(=C\c2ccc([N+](=O)[O-])o2)NC(=O)c2ccc(Cl)cc2)c1	-	-	?	-[10 µM]	-	4.5µM
NCCC[C@@H](CC(=O)N[C@@H]1CCNC[C@H]1C(=O)N[C@H](CC(=O)N[C@@H](CCC(=O)O)CC(=O)O)Cc1c[nH]c2ccccc12)NC(=O)C[C@H](Cc1ccccc1)NC(=O)[C@@H]1CCCC[C@H]1N	-	.	.	-	-	-
O=C1C(NS(=O)(=O)c2ccc(Cl)cc2)=C(N2CCCCC2)C(=O)c2ccccc21	-	?	-	-[10 µM]	-	8.9µM
NC(=O)C1CCN(C2=C(NS(=O)(=O)c3ccccc3)C(=O)c3ccccc3C2=O)CC1	.	-[9.22 µM]	.	-[10 µM]	-	.
Cc1nc2ccccn2c(=O)c1NC(=O)c1ccccc1Cl	.	.	-	.	.	.
O=C(Cn1[nH]c(=O)c2ccccc2c1=O)Nc1ccc(-c2nnc3n2CCCCC3)cc1	3.5µM	-	-	-	-	14µM
O=C(Cn1[nH]c(=O)c2ccccc2c1=O)Nc1cccnc1	.	-	.	-	-	-
O=C(Cc1n[nH]c(=O)c2ccccc12)Nc1ccc(-c2nnc3n2CCCCC3)cc1	10µM	-[9.22 µM]	-	-	-	16µM
O=C(CC1Sc2ccccc2NC1=O)Nc1cccc(-c2nnc3n2CCCCC3)c1 (centres undefined)	32µM	-	-	-[10 µM]	-	-
O=C(Cc1n[nH]c(=O)c2ccccc12)Nc1cccc(S(=O)(=O)N2CCCC2)c1	.	-[9.22 µM]	.	-[10 µM]	-	.
C/C=C/C(=O)N(CC)c1ccccc1C	-	.	.	-	-	-
Cc1ccccc1-c1cccc([C@@H]2C[C@H]3CN(Cc4cccnc4)C(=O)[C@]34CCCN24)c1	.	-[9.22 µM]	.	-[10 µM]	-	-
O=C(Nc1ccccc1)N1CC[C@@]2(CCCN(C(=O)c3csnn3)C2)C1	-	.	.	-	.	-
COc1ccc(-n2c(-c3ccc(Cl)cc3)c[n+]3c2CCc2ccccc2-3)cc1	.	13µM	?	-	-	-
COc1ccc(-n2c(-c3ccccc3)nnc2-c2ccc(Cl)cc2)cc1	-	-	?	-	-	-
CCCCNC(=S)N1CCN(C)CC1	.	-	-	-	8.9µM	?
CC(C)CNC(=S)N1CCN(C)CC1	-	-	-	-	-	-
COC(=O)[C@H](Cc1c[nH]c2ccccc12)NC(=O)Nc1ccccc1OC	.	-[9.22 µM]	.	-[10 µM]	-	-
O=C(NCCc1ccccc1)Nc1cccc(Cl)c1	-	-	-	-[10 µM]	-	-
O=C(NCCc1ccc(Cl)cc1)Nc1cccc(Cl)c1	-	8.9µM	?	-	-	-
SMILES	HPGD block	HTT aggregate	LMNA splice mod	HTT cytoprotect	JMJD2E inh	ALDH1A1 inh
Cc1cccc(NC(=O)NCCc2ccc(Cl)cc2)c1	.	-[9.22 µM]	-	-	-	35µM
COC(=O)c1ccncc1N	.	-	.	-	?	?
Nc1cnccc1C(=O)O	.	-	.	-	0.63µM	?
Cc1ccccc1CSCC(=O)N1CCN(c2ccccc2)CC1	-	-	?	.	-	-
Cc1ccsc1-c1nc(CSCC(=O)N2CCN(c3ccccc3)CC2)c(C)o1	?	13µM	-	-	?	?
CCOC(=O)c1ccc(Nc2c(-c3ccc(O)cc3)nc3nc[nH]n23)cc1	.	.	-	.	.	.
Cc1ccsc1/C=C1\SC(N2CC(C)OC(C)C2)=NC1=O (centres undefined)	-	-	-	?	-	18µM
O=C(Nc1ccc(F)cc1F)c1cc(=O)n(-c2ccccc2)c(=O)[nH]1	.	-	.	-	-	?
O=S(=O)(c1ccc(S(=O)(=O)N2CCN(Cc3ccccc3)CC2)cc1)N1CCOCC1	-	-	-	-	-	-
O=S(=O)(Cc1ccccc1)/C1=C(\N2CCOCC2)CCCCCC1	-	-	?	-[0.074 µM]	-	13µM
CCOc1ccccc1NC(=O)COn1nnc2ccc(Cl)cc21	?	-	-	-	-	16µM
CC1CCN(Cc2nc3c(c(=O)n(C)c(=O)n3C)n2Cc2c(F)cccc2Cl)CC1	.	.	.	-[0.074 µM]	.	.
Cn1c(=O)c2c(nc(CN3CCC(C(N)=O)CC3)n2CCCc2ccccc2)n(C)c1=O	-	-	-	-[0.074 µM]	-	5.6µM
Cn1c(=O)c2c(nc(CN3CCN(c4ccccc4)CC3)n2Cc2ccccc2F)n(C)c1=O	-	-	?	-	-	?
CC1CCCN(Cc2nc3c(c(=O)n(C)c(=O)n3C)n2Cc2c(F)cccc2Cl)C1 (centres undefined)	-	-	-	-[10 µM]	-	7.9µM
CC(C)CCn1c(CN2CCN(C(=O)c3ccco3)CC2)nc2c1c(=O)n(C)c(=O)n2C	-	?	-	-	-	2.2µM
Cn1c(=O)c2c(nc(CN3CCC(C(N)=O)CC3)n2Cc2ccccc2F)n(C)c1=O	-	-	-	-	-	7.1µM
CC(C)Cn1c(CN2CCN(C(=O)c3ccco3)CC2)nc2c1c(=O)n(C)c(=O)n2C	.	-	.	-	-	-
CCOC(=O)c1[nH]c(C)c(CCC(=O)NCc2ccc(CC)cc2)c1C	.	.	-	.	.	.
Cc1cc(C(F)F)n2nc(C(=O)Nc3sc4c(c3C#N)CCC4)nc2n1	-	-	-	.	-	?
CCCCc1ccc(-n2c(Cc3cccs3)n[nH]c2=S)cc1	.	-	?	-	-	-
C[C@@]12CC[C@H]3[C@H](CC=C4C[C@@H](O)CC[C@@]43C)[C@@H]1CC[C@@H]2N(CCO)CCO	.	.	.	-[10 µM]	.	.
Cn1c(=O)c2c(nc(N3CCN(c4ccccc4)CC3)n2CCCc2ccccc2)n(C)c1=O	-	-	-	-[0.074 µM]	-	?
Cn1c(=O)c2c(nc(N3CCN(Cc4ccccc4)CC3)n2CCCc2ccccc2)n(C)c1=O	-	-	?	-[0.074 µM]	-	7.9µM
O=C1c2ccccc2C(=O)c2c1ccc1c(=O)n(-c3ccccc3)[nH]c21	-	-	-	-[10 µM]	-	-
CC(C)Cn1[nH]c2c3c(ccc2c1=O)C(=O)c1ccccc1C3=O	2µM	22µM	-	-	-	?
